Assay results: PubChem BioAssay AID977607 (Broad Institute, 2014)
Screen size: about 1,500 compounds; about 460 (31%) were called active. Not shown: some 1% with an inconclusive outcome.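 The calls were made as follows: active = curve reaches 40% activation over neutral controls at an AC40 no higher than the top valid tested concentration; inconclusive = no clear call, values can overlap the other calls; inactive = signal moving opposite to the expected increase, and the rest.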 A selection follows. Potency and affinity values are given separately.

Assay: activators of glucose-dependent insulin secretion, dose response, cell-based, INS-1E, Gaussia luciferase, luminescence, cherry-pick, set 2 (AID 977607);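 also: 0% = median of the plate neutral control wells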
Details: INS-1E GLuc insulin secretion reporter, 2-3 h, active compounds read high; at 35 µM, 100% = signal doubled over neutral wells unless noted

Max activation, inactive:
CCOC(=O)N1CCN(S(=O)(=O)N2CCCC(C(=O)NCc3cc(OC)ccc3OC)C2)CC1 (centres undefined) -20.8% [at 1.2 µM, 100% = signal doubled over neutral wells]
CC(=O)Nc1sc(C)c(C)c1C(=O)OCC(=O)Nc1cc(S(C)(=O)=O)ccc1Cl -22.2%
CCOC(=O)c1c(NC(=O)c2ccoc2C)sc(C(=O)N(C)C)c1C 12.6%
O=c1[nH]c(CN2CCN(c3ccc(O)cc3)CC2)nc2scc(-c3ccc(Cl)cc3)c12 -25.6%
CCOc1ccc(C(C)=O)cc1COC(=O)CN1C(=O)NC2(CCCC2)C1=O -28.5% [at 0.005 µM, 100% = signal doubled over neutral wells]
COc1ccc2ccc(=O)oc2c1CC=C(C)C -13.3% [at 0.015 µM, 100% = signal doubled over neutral wells]
COc1ccc(CNC(=O)COC(=O)c2cc(C)nc3ccccc23)cc1 16.2%
CCOC(=O)Cn1c(=O)n(Cc2ccc(OC)cc2)c(=O)c2cccnc21 -22.7% [at 0.005 µM, 100% = signal doubled over neutral wells]
CCOC(=O)c1c(C)[nH]c(C(C)=NNC(=O)c2cccs2)c1C -42% [at 11 µM, 100% = signal doubled over neutral wells]
CCOC(=O)c1oc2ccccc2c1NC(=O)c1ccco1 -17.8% [at 0.135 µM, 100% = signal doubled over neutral wells]
CNC(=O)C(=O)NCC1OCCCN1S(=O)(=O)c1ccc(F)cc1C (centres undefined) -17.8% [at 0.005 µM, 100% = signal doubled over neutral wells]
CC(C)NC(=O)C1(C)CCN1Cc1cccc(C#N)c1 (centres undefined) -13.6% [at 0.0016 µM, 100% = signal doubled over neutral wells]
Cc1cccc(C(=O)NC(=S)NNC(=O)COc2c(C)cccc2C)c1 -26.2% [at 11 µM, 100% = signal doubled over neutral wells]
COc1ccc(-c2cccc(C(=O)Nc3ccc(C)cc3)c2)cc1 26.8%
Cc1ccc(-n2nnnc2SCc2ccc(C(=O)O)cc2)cc1C -23.5% [at 3.8 µM, 100% = signal doubled over neutral wells]
N#CC1=C(N)Oc2nc(-c3ccccc3)[nH]c2C1c1cccnc1 (centres undefined) -20.8% [at 0.005 µM, 100% = signal doubled over neutral wells]
N#Cc1sc2nc(C3CC3)cc(-c3ccccc3)c2c1N -14.8% [at 0.015 µM, 100% = signal doubled over neutral wells]
O=C1CSC(c2cccc(O)c2)N1Cc1ccccc1 (centres undefined) -24.7% [at 0.005 µM, 100% = signal doubled over neutral wells]
C/C=C/c1ccc(OCCN2C(=O)NC(C)(C)C2=O)c(OC)c1 -11.4% [at 0.005 µM, 100% = signal doubled over neutral wells]
CCn1ccc(C(=O)Nc2ccccc2SC)n1 -10.4% [at 0.046 µM, 100% = signal doubled over neutral wells]
NS(=O)(=O)c1ccc(CNC(=O)c2cc(S(=O)(=O)N3CCOCC3)ccc2N2CCCC2)cc1 -17.8% [at 0.0016 µM, 100% = signal doubled over neutral wells]
O=S(=O)(NCc1ccccc1)c1ccc(S(=O)(=O)N2CCCCC2)cc1 -11.7% [at 3.8 µM, 100% = signal doubled over neutral wells]
CNS(=O)(=O)c1ccc2c3c(cccc13)C(=O)N2 19.7%
CC(=O)Nc1cccc(-n2c(=O)n(Cc3ccccc3)c(=O)c3[nH]cnc32)c1 18.8% [at 1.2 µM, 100% = signal doubled over neutral wells]
N#CCCCc1cc2ccccc2cn1 -14.5% [at 0.046 µM, 100% = signal doubled over neutral wells]
COc1cc(/C=N/NC(=O)CNC(=O)c2cccs2)ccc1O -23.7% [at 0.015 µM, 100% = signal doubled over neutral wells]
COc1cc(/C=N/Nc2cc(C)nc(NS(=O)(=O)c3ccc(C)cc3)n2)ccc1O 36.9% [at 3.8 µM, 100% = signal doubled over neutral wells]
COc1ccc(/C=N/NC(=O)Cn2cnc3ccccc3c2=O)cc1OC 23.7% [at 11 µM, 100% = signal doubled over neutral wells]
CCNc1nc(CC)nc2c1oc1ccccc12 -18.9% [at 0.015 µM, 100% = signal doubled over neutral wells]
N#CCc1nn2c(-c3ccccc3)ccnc2c1C#N -20% [at 0.015 µM, 100% = signal doubled over neutral wells]
Cc1cccc(-n2c(C)c(C)c3c(N)ncnc32)c1 29.8%
COc1ccc(/C=C/c2nc(C#N)c(NCCN(C)C)o2)cc1OC -15.9% [at 0.42 µM, 100% = signal doubled over neutral wells]
CCOCC(=O)Nc1c(C(=O)OCC)oc2ccccc12 28.8% [at 3.8 µM, 100% = signal doubled over neutral wells]
Nc1[nH]c(C(=O)c2ccccc2)c(-c2ccncc2)c1C(=O)NCc1cccc2ccccc12 -29.2%
C[C@@H]1CN([C@H](C)CO)C(=O)c2cc(C3=CCCCC3)cnc2O[C@H]1CN(C)C(=O)CN1CCOCC1 -24.7% [at 0.005 µM, 100% = signal doubled over neutral wells]
O=C(c1cccs1)N(Cc1ccc(Cl)cc1)C1CCS(=O)(=O)C1 (centres undefined) 21.3%
O=C(c1cccs1)N(Cc1cccc(F)c1)C1CCS(=O)(=O)C1 (centres undefined) 26.2% [at 0.005 µM, 100% = signal doubled over neutral wells]
CCOC(=O)C1=NN(C(=O)Nc2cccc(C(F)(F)F)c2)C2C(=O)N(c3cccc(C(F)(F)F)c3)C(=O)C12 (centres undefined) 17.3% [at 3.8 µM, 100% = signal doubled over neutral wells]
N#Cc1ccc(-c2ccc3c(c2)[C@@H]2[C@@H](CCN2C(=O)C2CCCC2)[C@@H](CO)N3)cc1 -29.6%
O=C(CCn1nc(-c2ccc(Cl)cc2)ccc1=O)NCCCN1CCCCCC1 -17.5% [at 0.005 µM, 100% = signal doubled over neutral wells]
CC(C)(C)C1=Nn2c(nnc2C2CCCCC2)SC1 27% [at 11 µM, 100% = signal doubled over neutral wells]
C=CCNc1cc(C)oc(=O)c1C(=O)CCC -21.1% [at 0.015 µM, 100% = signal doubled over neutral wells]
CCN1CCN(CCCNC(=O)c2ccc3c(c2)N(Cc2ccccc2)CCS3)CC1 -25.6% [at 11 µM, 100% = signal doubled over neutral wells]
CCOC(=O)c1sc2nc(C)[nH]c(=O)c2c1C 8.29% [at 0.135 µM, 100% = signal doubled over neutral wells]
CCCCc1nc(N)c(C#N)c(-c2ccco2)c1CCC 35.2%
COc1ccc(CCNC(=O)CCC(=O)c2cccs2)cc1OC 35.6% [at 1.2 µM, 100% = signal doubled over neutral wells]
COc1ccc(CCNC(=O)CCCc2nnc3n(C)c(=O)c4sccc4n23)cc1OC -17.7% [at 0.0016 µM, 100% = signal doubled over neutral wells]
COc1ccc(-n2c3c(c(=O)[nH]c2=O)C(NS(=O)(=O)c2ccc(Cl)cc2)(C(F)(F)F)C(=O)N3)cc1 (centres undefined) -27.1% [at 0.015 µM, 100% = signal doubled over neutral wells]
N#Cc1cnn2c(C(F)(F)F)cc(-c3ccccc3)nc12 -14.3% [at 0.0016 µM, 100% = signal doubled over neutral wells]
Cc1cc(C)c(CSc2nnnn2-c2ccc(C(=O)O)cc2)c(C)c1 -11.8% [at 1.2 µM, 100% = signal doubled over neutral wells]
O=C(c1cccnc1)N(Cc1ccccc1)c1ccccc1 25.1%
CCCNC(=O)C1(C)CCCN(Cc2cccn2C)C1 (centres undefined) -16.6% [at 3.8 µM, 100% = signal doubled over neutral wells]
CC(=O)Nc1ccc(Cl)c(-c2nc3ncccc3o2)c1 24% [at 0.005 µM, 100% = signal doubled over neutral wells]
CC(C)CCN(CC(=O)NCc1ccc(F)cc1)S(=O)(=O)c1ccccc1F -38.5% [at 11 µM, 100% = signal doubled over neutral wells]
